# Values joined by “and” are separate entries in the source; they are usually repeats but may differ in a detail not shown here. Equal entries are not always repeated. In all, about 5,500 compounds went through this assay and about 2,000 (36%) were called active. Not shown: some 18% with an inconclusive outcome. No stated cut-off is given here; in the data, active means normalized growth mostly below about 0.91 (no sharp cut-off); inconclusive means no clear call, values can overlap the other calls; inactive means mostly above about 0.92. Some of the results follow. More than one record can exist for a structure, and the calls need not agree.
# Assay: chemical genetic growth profiling, strain panel (AID 1159580);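 further: tested at 20 µM; growth read once vehicle control cultures reached saturation at 30 °C; 1 = growth at the plate median or of vehicle wells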
# Details: S. cerevisiae deletion strains, growth OD
structure (smiles),measurement,setting,value
Cc1ccc(Cl)c(Nc2ccccc2C(=O)O)c1Cl,normalized growth,"locus YAL013W, strain DEP1, stronger effect = lower value",0.938 (inactive)
same,normalized growth,"locus YAL021C, strain ccr4, stronger effect = lower value",0.917 (inactive)
same,normalized growth,"locus YAL026C, strain drs2, stronger effect = lower value",0.787 (active)
same,normalized growth,"locus YAL030W, strain snc1, stronger effect = lower value",0.876 (active)
same,normalized growth,"locus YAL040C, strain CLN3, stronger effect = lower value",0.916 (inactive)
same,normalized growth,"locus YBL061C, strain skt5, stronger effect = lower value",0.884 (active)
same,normalized growth,"locus YBR009C, strain hhf1, stronger effect = lower value",0.856 (active)
same,normalized growth,"locus YBR021W, strain FUR4, stronger effect = lower value",0.954 (inactive)
same,normalized growth,"locus YBR023C, strain chs3, stronger effect = lower value",0.852 (active)
same,normalized growth,"locus YBR171W, strain sec66, stronger effect = lower value",0.817 (active)
same,normalized growth,"locus YBR229C, strain ROT2, stronger effect = lower value",0.884 (active)
same,normalized growth,"locus YBR231C, strain swc5, stronger effect = lower value",0.885 (active)
same,normalized growth,"locus YBR279W, strain paf1, stronger effect = lower value",0.867 (active)
same,normalized growth,"locus YCL011C, strain gbp2, stronger effect = lower value",0.852 (active)
same,normalized growth,"locus YCL016C, strain dcc1, stronger effect = lower value",0.818 (active)
same,normalized growth,"locus YCL029C, strain bik1, stronger effect = lower value",0.887 (active)
same,normalized growth,"locus YCL061C, strain MRC1 (second series), stronger effect = lower value",0.965 (inactive)
same,normalized growth,"locus YCL061C, strain MRC1, stronger effect = lower value",0.891 (active)
same,normalized growth,"locus YCL069W, strain vba3, stronger effect = lower value",0.866 (active)
same,normalized growth,"locus YCR088W, strain abp1, stronger effect = lower value",0.876 (active)
same,normalized growth,"locus YDL005C, strain med2, stronger effect = lower value",0.895 (active)
same,normalized growth,"locus YDL035C, strain GPR1, stronger effect = lower value",0.939 (inactive)
same,normalized growth,"locus YDL040C, strain nat1, stronger effect = lower value",0.894 (active)
same,normalized growth,"locus YDL074C, strain BRE1, stronger effect = lower value",0.799 (inactive)
same,normalized growth,"locus YDL101C, strain DUN1, stronger effect = lower value",0.957 (inactive)
same,normalized growth,"locus YDL185W, strain tfp1, stronger effect = lower value",0.953 (inactive)
same,normalized growth,"locus YDL192W, strain arf1, stronger effect = lower value",0.824 (active)
same,normalized growth,"locus YDR001C, strain nth1, stronger effect = lower value",0.871 (active)
same,normalized growth,"locus YDR069C, strain doa4, stronger effect = lower value",0.928 (inactive)
same,normalized growth,"locus YDR101C, strain arx1, stronger effect = lower value",0.906 (active)
same,normalized growth,"locus YDR137W, strain rgp1, stronger effect = lower value",0.455 (active)
same,normalized growth,"locus YDR150W, strain NUM1, stronger effect = lower value",0.879 (active) and 0.942 (inactive)
same,normalized growth,"locus YDR159W, strain sac3, stronger effect = lower value",0.766 (active)
same,normalized growth,"locus YDR162C, strain NBP2, stronger effect = lower value",0.794 (active)
same,normalized growth,"locus YDR195W, strain ref2",1.11 (inactive)
same,normalized growth,"locus YDR297W, strain sur2, stronger effect = lower value",0.908 (active)
same,normalized growth,"locus YDR318W, strain mcm21, stronger effect = lower value",0.83 (active)
same,normalized growth,"locus YDR334W, strain swr1, stronger effect = lower value",0.879 (active)
same,normalized growth,"locus YDR335W, strain msn5, stronger effect = lower value",0.896 (active)
same,normalized growth,"locus YDR363W, strain ESC2, stronger effect = lower value",0.985 (inactive)
same,normalized growth,"locus YDR388W, stronger effect = lower value",0.87 (active)
same,normalized growth,"locus YDR392W, strain spt3, stronger effect = lower value",0.188 (active)
same,normalized growth,"locus YDR502C, strain sam2, stronger effect = lower value",0.835 (active)
same,normalized growth,"locus YEL003W, strain gim4, stronger effect = lower value",0.904 (active)
same,normalized growth,"locus YEL037C, strain rad23, stronger effect = lower value",0.901 (active)
same,normalized growth,"locus YEL061C, strain CIN8 (second series), stronger effect = lower value",0.885 (active)
same,normalized growth,"locus YEL061C, strain CIN8, stronger effect = lower value",0.888 (active)
same,normalized growth,"locus YER002W, strain NOP16, stronger effect = lower value",0.926 (inactive)
same,normalized growth,"locus YER015W, strain faa2, stronger effect = lower value",0.926 (active)
same,normalized growth,"locus YER016W, strain bim1, stronger effect = lower value",0.91 (active)
same,normalized growth,"locus YER110C, stronger effect = lower value",0.866 (active)
same,normalized growth,"locus YER111C, strain swi4, stronger effect = lower value",0.876 (active)
same,normalized growth,"locus YER155C, strain BEM2 (second series), stronger effect = lower value",0.644 (active)
same,normalized growth,"locus YER155C, strain BEM2, stronger effect = lower value",0.839 (active)
same,normalized growth,"locus YER167W, strain BCK2, stronger effect = lower value",0.905 (inactive)
same,normalized growth,"locus YFR010W, strain ubp6, stronger effect = lower value",0.931 (inactive)
same,normalized growth,"locus YGL078C, strain dbp3, stronger effect = lower value",0.969 (inactive)
same,normalized growth,"locus YGL086W, strain mad1, stronger effect = lower value",0.905 (active)
same,normalized growth,"locus YGL167C, strain pmr1, stronger effect = lower value",0.829 (active)
same,normalized growth,"locus YGL173C, strain kem1, stronger effect = lower value",0.85 (active)
same,normalized growth,"locus YGL227W, strain vid30, stronger effect = lower value",0.906 (active)
same,normalized growth,"locus YGL240W, strain doc1, stronger effect = lower value",0.91 (inactive)
same,normalized growth,"locus YGL248W, strain PDE1, stronger effect = lower value",0.899 (inactive)
same,normalized growth,"locus YGL253W, strain hxk2, stronger effect = lower value",0.81 (active)
same,normalized growth,"locus YGR078C, strain PAC10, stronger effect = lower value",0.926 (inactive)
same,normalized growth,"locus YGR135W, strain pre9, stronger effect = lower value",0.795 (active)
same,normalized growth,"locus YGR229C, strain SMI1, stronger effect = lower value",0.841 (inactive)
same,normalized growth,"locus YGR252W, strain gcn5, stronger effect = lower value",0.834 (inactive)
same,normalized growth,"locus YHR013C, strain ard1, stronger effect = lower value",0.793 (active)
same,normalized growth,"locus YHR027C, strain rpn1, stronger effect = lower value",0.903 (active)
same,normalized growth,"locus YHR030C, strain SLT2, stronger effect = lower value",0.901 (active) and 0.983 (inactive)
same,normalized growth,"locus YHR079C, strain IRE1 (second series), stronger effect = lower value",0.876 (active)
same,normalized growth,"locus YHR079C, strain IRE1, stronger effect = lower value",1.03 (inactive)
same,normalized growth,"locus YHR094C, strain hxt1, stronger effect = lower value",0.869 (active)
same,normalized growth,"locus YHR129C, strain ARP1, stronger effect = lower value",0.91 (active)
same,normalized growth,"locus YHR142W, strain chs7, stronger effect = lower value",0.737 (active)
same,normalized growth,"locus YHR200W, strain rpn10, stronger effect = lower value",0.882 (active)
same,normalized growth,"locus YIL066C, strain RNR3, stronger effect = lower value",0.881 (inactive)
same,normalized growth,"locus YIL073C, strain SPO22, stronger effect = lower value",0.735 (inactive)
same,normalized growth,"locus YIL125W, strain kgd1, stronger effect = lower value",0.981 (inactive)
same,normalized growth,"locus YIR030C, strain dcg1, stronger effect = lower value",0.868 (active)
same,normalized growth,"locus YJL092W, strain hpr5, stronger effect = lower value",0.872 (active)
same,normalized growth,"locus YJL095W, strain BCK1 (second series), stronger effect = lower value",0.822 (active)
same,normalized growth,"locus YJL095W, strain BCK1, stronger effect = lower value",0.664 (active) and 0.986 (inactive)
same,normalized growth,"locus YJL115W, strain asf1, stronger effect = lower value",0.934 (inactive)
same,normalized growth,"locus YJL129C, strain trk1, stronger effect = lower value",0.644 (active)
same,normalized growth,"locus YJL134W, strain LCB3, stronger effect = lower value",0.906 (active)
same,normalized growth,"locus YJL154C, strain vps35, stronger effect = lower value",0.891 (active)
same,normalized growth,"locus YJL164C, strain tpk1, stronger effect = lower value",0.866 (active)
same,normalized growth,"locus YJL166W, strain qcr8, stronger effect = lower value",0.864 (active)
same,normalized growth,"locus YJL168C, strain set2, stronger effect = lower value",0.892 (active)
same,normalized growth,"locus YJL187C, strain SWE1 (second series), stronger effect = lower value",0.897 (inactive)
same,normalized growth,"locus YJL187C, strain SWE1, stronger effect = lower value",0.891 (active)
same,normalized growth,"locus YJR043C, strain POL32, stronger effect = lower value",0.956 (inactive)
